# RORg inh: inhibitors of mouse ROR gamma transcriptional activity. AID 2551. Potency, µM (highest dose often 53.6 µM), without a hit: at the highest dose activity change, negative = inhibition, usual class: inhibitors. Drosophila S2 Gal4-RORgamma UAS-luciferase reporter, 20 h. hit rate 5.4% among 310,000; further: potency means the concentration at half of the fitted maximal effect; on the % scale 0 is the no-effect control and ±100 the full control effect; nearly all actives have a fitted effect of over 60% in size
# Target sequence (P51450 whole entry, looked up, the tested form may be a part): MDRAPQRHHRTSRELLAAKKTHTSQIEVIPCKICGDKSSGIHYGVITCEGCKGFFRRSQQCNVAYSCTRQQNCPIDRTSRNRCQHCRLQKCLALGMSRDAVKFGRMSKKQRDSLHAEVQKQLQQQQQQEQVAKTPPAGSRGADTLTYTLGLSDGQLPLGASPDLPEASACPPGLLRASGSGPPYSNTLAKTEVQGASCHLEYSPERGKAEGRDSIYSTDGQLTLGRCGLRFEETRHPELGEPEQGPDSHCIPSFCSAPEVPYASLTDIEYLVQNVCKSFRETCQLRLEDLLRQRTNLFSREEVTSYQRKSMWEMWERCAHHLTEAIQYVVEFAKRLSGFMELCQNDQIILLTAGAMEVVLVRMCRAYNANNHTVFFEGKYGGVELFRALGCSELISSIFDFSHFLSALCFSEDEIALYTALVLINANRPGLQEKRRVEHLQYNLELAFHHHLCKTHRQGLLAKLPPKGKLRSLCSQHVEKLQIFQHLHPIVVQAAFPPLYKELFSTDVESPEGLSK
#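 Compounds are pin-transferred onto Drosophila Schneider cells expressing a copper-inducible Gal4–ROR gamma transactivation domain fusion. After 1 hr, copper sulfate is added to 700 uM final; luciferase is read 20 hr later.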
# VP16 counter: Gal4-VP16 reporter inhibition counter-screen; Drosophila S2 Gal4-VP16 UAS-luciferase, luminescence, 20 h; Potency, µM (doses to about 53.6 µM), for inactives: top-dose activity, negative = inhibition, most hits filed as inhibitors; hit rate 3.5% among 310,000;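 further: Gal4-VP16 expression switched on by copper sulfate through the metallothionein promoter; potency means the concentration at half of the fitted maximal effect; on the % scale 0 is the no-effect control and ±100 the full control effect; nearly all actives have a fitted effect of over 50% in size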
# IL-1B inflam inh: inflammasome signaling inhibition, IL-1 beta readout. hit rate 4.7% among 360,000. THP-1 LPS/ATP IL-1B secretion, AlphaLISA, 16 h; stronger effect = lower value. activity change, % at 57.5 µM; in the data active means activity change below about -50%; inconclusive means mostly about -30% to -49%; further: on the % scale 0 is the no-effect control and ±100 the full control effect
#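 THP-1 cells pretreated 1 hr with compounds (up to 57.5 uM final), then stimulated with LPS (250 ng/mL final) plus ATP (1.25 mM final); secreted IL-1B measured by AlphaLISA after 16 hr, decreased signal indicating inhibition.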
# SW480 rereplic: DNA re-replication induction in SW480 cells. SW480 DNA re-replication, Hoechst DNA content imaging, 48 h. Potency, µM (highest dose often 46.1 µM), for the others: at the top dose re-replication activation, actives largely listed as activators. hit rate 1.8% among 340,000; further: potency means the concentration at half of the fitted maximal effect; % of control where 0% means no effect; nearly all actives have a fitted effect of over 55% in size
#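 Compounds, transferred as 23 nL by pin tool, were incubated with cells for 48 hr; DNA content per nucleus was then quantified by Hoechst staining and fluorescence plate imaging.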
# MCF10A rereplic: inducers of DNA re-replication in MCF 10A breast cells. MCF 10A DNA re-replication, Hoechst nuclear intensity, 48 h. Potency, µM (titrated, usually from 46.1 µM), inactives show at the top dose activity, positive = re-replication, most hits filed as activators. hit rate 2.9% among 350,000; further: potency means the concentration at half of the fitted maximal effect; % of control where 0% means no effect; nearly all actives have a fitted effect of over 50% in size
# * marks the source's active call; other numbers are inactive results; ? = inconclusive; / = no result shown; [ ] = another dose, or the depositor's remark. Most compounds without a hit are left out; they make up all but 11% or so of the library. Unless noted, the call rests on the fitted dose curve; in most records, active means well fitted curve in the direction sought with a large enough effect; inconclusive means small, poorly fitted or top-dose-only effect, or another doubt; inactive means no such curve, though single readings can be large; an effect the other way counts as inactive or inconclusive.
SMILES,RORg inh,VP16 counter,IL-1B inflam inh,SW480 rereplic,MCF10A rereplic
Cc1ccc(C)c(NC(=S)N2CCN(c3ccccn3)CC2)c1,13µM*,?,-6,-2%,10%
S=c1[nH]cnc2scc(-c3ccccc3)c12,0.5µM*,0.5µM*,13,?,?
C/C=C\C[C@H](C)[C@H](O)[C@H]1C(=O)N[C@@H](CC)C(=O)N(C)CC(=O)N(C)[C@@H](CC(C)C)C(=O)N[C@@H](C(C)C)C(=O)N(C)[C@@H](CC(C)C)C(=O)N[C@@H](C)C(=O)N[C@@H](C)C(=O)N(C)[C@@H](CC(C)C)C(=O)N(C)[C@@H](CC(C)C)C(=O)N(C)[C@@H](C(C)C)C(=O)N1C,5%[16.9 µM],-8%[17 µM],/,/,16%
CC(C)(C)C(=O)NCC12C=CC(O1)C1C(=O)N(c3ccccc3)C(=O)C12 (stereo unspecified),?,?,12,?,?
CN1C(=O)c2cccc3c(S(=O)(=O)N(C)C)ccc1c23,-7%[1.91 µM],12%,-6,?,8%
COc1cc([N+](=O)[O-])cc(/C=N/NC(=O)c2cncc(Br)c2)c1O,2.8µM*,?,74,24%,?
Fc1ccc2[nH]c3c(c2c1)CN(C(=S)NCc1ccccc1)CC3,4%,6%,-89*,0%[9.22 µM],?
S=C(NCc1ccccc1)Nc1ccc2ccccc2c1,4µM*,11µM*,-76*,1%,-2%
CCOC(=O)Cn1cc(Cn2c3ccccc3c(=O)n2C(C)C)nn1,/,/,10,/,/
c1ccc2c(c1)OCCOCCOCCOCCO2,-2%,-7%,/,/,/
O=C(c1ccccc1)c1ccc(Cn2cc(-c3ccccc3)nn2)cc1,?,10µM*,55,0%,10%
CN(CC(=O)Nc1c(Cl)cccc1Cl)C(=O)CCC1CCCC1,-56%,11µM*,0,19%,4%
COC(=O)CSc1nnc(-c2ccc(S(=O)(=O)N3CCCC3)cc2)o1,-28%,-4%,-52*,-1%,-3%
CCOc1ccc(-c2cc(CCCC(=O)NCc3ccco3)no2)cc1,0.11µM*,?,18,5%,0%
COC(=O)c1cc2occc2n1Cc1c(F)cccc1Cl,9%,?,/,/,/
Cc1ccc(-c2csc3nc4c5ccccc5c(NCCCN5CCOCC5)nn4c(=O)c23)cc1,-7%,-4%,/,/,/
COc1ccccc1CNc1nc(NCC2CC2)nc2ccsc12,/,/,-83*,/,/
O=C(c1c[nH]c2ccccc12)C(Cl)c1ccccc1 (stereo unspecified),-22%,2%,-73*,?,23µM*
CN(C)c1ccc(C(=S)N2CCOCC2)cc1Br,-39%,29%,-4,-2%,-2%
O=C(/C=C/c1cccs1)N1CCc2ccccc21,8.9µM*,?,-7,6%,?
COC(=O)c1cc(OC)c(OC)cc1NC(=O)Nc1ccc(OC)cc1,5%,1%,-11,-3%,-2%
O=C(CSc1nc2ccccc2c(=O)n1-c1ccccc1Cl)NCC1CCCO1 (stereo unspecified),/,/,-1,1%,-1%
C=CCn1c(SCC(=O)O)nnc1-c1ccc(C(C)(C)C)cc1,14µM*,?,27,-7%,5%
CC1(C)Cc2c(c(-c3ccco3)nc3sc4c(NCCN5CCOCC5)ncnc4c23)CO1,?,?,-181*,-31%,?
CC(=O)OCC(=O)[C@@]12OC(C)(C)OC1CC1C3CC(F)C4=CC(=O)C=C[C@@]4(C)[C@@]3(F)C(O)C[C@]12C (stereo partly specified),-6%,-18%,/,/,/
SMILES,RORg inh,VP16 counter,IL-1B inflam inh,SW480 rereplic,MCF10A rereplic
COc1ccc(N2CCN(C(=O)NC(=O)c3ccccc3)CC2)cc1,-14%,22%,1,-5%,5%
CCCC(=O)Nc1ccc(C(=O)COC(=O)c2cc(C)oc2C)cc1,/,/,-13,0%,10%
O=C(CN(c1cccc(C(F)(F)F)c1)S(=O)(=O)c1ccc(Cl)c([N+](=O)[O-])c1)NCc1ccccc1Cl,-13%,?,-100*,?,4.6µM*
O=C(Cc1cccs1)NCc1ccccc1Br,2%,3%,0,?,-7%
Cc1ccc(Nc2cc(-c3ccccc3)nc3ncnn23)cc1,11µM*,?,-56*,-8%,-5%
CC1=CC(C)(C)n2c(O)c(N=NC(N)=S)c3c(C)ccc1c32,4.5µM*,2.5µM*,7,3%,-1%
CC1=NN(C(N)=S)C(=O)C1N=Nc1c(Cl)cc([N+](=O)[O-])cc1Cl (stereo unspecified),0.35µM*,1.6µM*,-19,-3%,19%
O=S(=O)(c1ccc(Cl)c(NC(=S)Nc2cccc(O)c2)c1)N1CCOCC1,-1%,-2%,-12,-5%,4%
CCOc1ccccc1NC(=O)c1ccc(C(=O)Nc2ccccc2OCC)nc1,-12%,?,20,?,?
O=C(c1cccs1)N1CCN(c2ccccc2)CC1,-27%,?,-7,-18%,-2%
Cc1ccc(S(=O)(=O)Nc2ccc3c(c2)nc(CCN2CCCC2)n3C)cc1,-39%,-15%,-76*,?,?
COC(=O)c1nnc(N[C@@H](Cc2c[nH]c3ccccc23)C(=O)OC)nc1C(=O)OC,-17%,0%,/,/,/
CN1/C(=C\C(=O)c2cccs2)Sc2ccccc21,?,-25%,-14,15µM*,18µM*
Cc1ccc(NC(=O)CSc2nc3ccccc3c(=O)n2CCCC(=O)NCCCN2CCOCC2)cc1C,-76%,-10%[10 µM],-86*,-5%,11%
CC1(C(=O)NCC(F)(F)F)CCN1C(=O)Cc1ccc(-c2ccccc2)cc1 (stereo unspecified),/,/,6,/,/
CN1CCc2nc3sc(C(=O)C45CC6CC(CC(C6)C4)C5)c(N)c3cc2C1,20%,-9%,-16,21µM*,9.2µM*
COc1ccc(C(=O)Nc2ccc(C(=O)N3CCOCC3)cc2)cc1OC,9%,2%,7,1%,1%
O=C(Nc1ccc(NC(=O)C2CC2)cn1)c1ccccc1Cl,?,-3%[0.365 µM],0,-2%,-10%
CC1(C(=O)NCCc2c[nH]c3ccccc23)CCN1CC1CCCCC1 (stereo unspecified),/,/,2,/,/
N#CCCN(Cc1ccccc1)C(C(=O)NC1CCCCC1)c1cc2ccccc2o1 (stereo unspecified),/,/,33,/,/
O=C(Nc1ccccc1O)c1cccc(S(=O)(=O)Nc2ccccc2O)c1,/,/,-8,-12%,7%
COC(=O)C1=C(C)N(Cc2ccccc2)C2=C(C(C)=O)C[C@@](O)(C(=O)OC)C(=O)N2C1c1ccccc1 (stereo partly specified),5%[10 µM],6%[10 µM],/,/,/
CN(C)c1ccc(CN(C(=O)c2ccc(Cl)c([N+](=O)[O-])c2)C2CCS(=O)(=O)C2)cc1 (stereo unspecified),38%,-1%,-75*,-10%,18%
COc1ccc(N=Cc2c(O)n(-c3ccc(OC)cc3)c(=O)c3ccccc23)cc1,-14%,-15%,-20,20%,?
C/C(=N\NC(=O)c1ccccc1)c1ccccc1Br,3.5µM*,6.3µM*,0,-12%,-13%

# Screening results from PubChem.
